Data published in PubChem BioAssay (Tox21).
Results filed as inconclusive are left out. Calls of active or inactive are those of the source. The call rests on the fitted dose curve.

molecular target: Peroxisome proliferator-activated receptor delta (Homo sapiens) (UniProt Q03181); assay: qHTS assay to identify small molecule agonists of the peroxisome proliferator-activated receptor delta (PPARd) signaling pathway (AID 743212); details: HEK293H PPARd-UAS-bla, beta-lactamase FRET ratio, 17 h; series mostly up to 62.6 µM
Sequence (Q03181 whole entry, looked up): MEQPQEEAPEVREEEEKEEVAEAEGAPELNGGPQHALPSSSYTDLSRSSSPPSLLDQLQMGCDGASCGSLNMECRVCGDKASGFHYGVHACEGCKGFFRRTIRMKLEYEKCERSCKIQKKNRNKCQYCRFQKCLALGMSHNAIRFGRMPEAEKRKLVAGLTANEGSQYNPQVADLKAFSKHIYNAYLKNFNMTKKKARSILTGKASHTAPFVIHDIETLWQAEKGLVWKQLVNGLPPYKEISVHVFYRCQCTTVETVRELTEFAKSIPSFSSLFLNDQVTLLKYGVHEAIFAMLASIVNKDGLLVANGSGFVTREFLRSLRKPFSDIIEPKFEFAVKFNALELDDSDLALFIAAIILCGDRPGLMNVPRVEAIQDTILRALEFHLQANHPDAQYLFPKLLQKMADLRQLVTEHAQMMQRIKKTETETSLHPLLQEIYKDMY
Source text: U.S. Tox21 Program National Center for Advancing Translational Sciences [NCATS] NIH Chemical Genomics Center [NCGC] U.S. Environmental Protection Agency [EPA] National Institutes of Environmental Health Sciences [NIEHS] National Toxicology Program [NTP] U.S. Food and Drug Administration [FDA] Tox21 Assay Overview: The peroxisome proliferator-activated receptors (PPARs) are lipid-activated transcription factors of the nuclear receptor superfamily with three distinct subtypes namely PPAR alpha, PPAR delta (PPARd) and PPAR gamma. All these subtypes heterodimerizes with Retinoid X receptor (RXR) and have different physiological functions. […] To identify the compounds that activate PPAR-delta signaling, GeneBLAzer PPAR delta UAS-bla HEK293H cell line (Invitrogen, Carlsbad, CA, USA) containing a beta-lactamase reporter gene under the control of an Upstream Activator Sequence (UAS) was used to screen the Tox21 compound library.
Tox21 Assay Protocol Summary: PPARd-bla cells were dispensed at 3000 cells/6uL/well in 1536-well black wall/clear bottom plates using a Multidrop Combi (Thermo Fisher Scientific, Waltham, MA) dispenser. After the assay plates were incubated at 37 C and 5% CO2 for 5 h, 23 nL of compounds dissolved in DMSO, positive controls or DMSO only was transferred to the assay plate by a Pintool station (Kalypsys, San Diego, CA). The assay plates were incubated at 37C for 17 h. After 1 uL of LiveBLAzerTM B/G FRET substrate was added using a Bioraptr Flying Reagent Dispenser (FRD) workstation (Beckman Coulter, Indianapolis, IN, USA), the plates were incubated at room temperature for 2 h, and fluorescence intensity was measured by an Envision plate reader (PerkinElmer, Shelton, CT).

| SMILES | outcome |
| --- | --- |
| CNC(=O)[C@H]1O[C@@H](n2cnc3c(NCc4cc(Cl)ccc4OCc4cc(C)no4)ncnc32)[C@H](O)[C@@H]1N | inactive |
| Nc1ccc([N+](=O)[O-])c(N)c1 | inactive |
| CCOCCOCCOCC | inactive |
| CC(C)CC(=O)O | inactive |
| CCCCNc1ccc(C(=O)OCCN(C)C)cc1 | inactive |
| O=C(O)Cc1cn(-c2ccccc2)nc1-c1ccc(Cl)cc1 | inactive |
| C=C(C)C(=O)OCCOP(=O)(O)OCCOC(=O)C(=C)C | inactive |
| CCO[Si](CCCS)(OCC)OCC | inactive |
| O=C(O)C(=O)Cc1ccccc1 | inactive |
| OC[C@H](Cc1cccc(O)c1)[C@H](CO)Cc1cccc(O)c1 | inactive |
| COc1ccc2c(c1OC)C(=O)O[C@@H]2[C@H]1c2c(cc3c(c2OC)OCO3)CCN1C | inactive |
| COc1ccc(C2CNC(=O)C2)cc1OC1CCCC1 (stereo not given) | inactive |
| CCOC(=O)CC(=O)c1ccccc1 | inactive |
| CC(C)(C)NC(N)=O | inactive |
| Cc1c(I)c(=O)n(-c2ccccc2)n1C | inactive |
| CCN(C)C(=O)Oc1cccc([C@H](C)N(C)C)c1 | inactive |
| O=C1CC(c2ccc(Cl)cc2)CC(=O)N1 | inactive |
| CCOC(=O)/C=C/c1ccccc1 | inactive |
| CC(C)C[C@H](NC(=O)CNC(=O)[C@H](Cc1ccc(O)cc1)NC(=O)[C@H](CO)NC(=O)[C@H](Cc1c[nH]c2ccccc12)NC(=O)[C@H](Cc1cnc[nH]1)NC(=O)[C@@H]1CCC(=O)N1)C(=O)N[C@@H](CCCN=C(N)N)C(=O)N1CCC[C@H]1C(=O)NCC(N)=O (stereo in doubt) | inactive |
| CCC(CC)CO | inactive |

| SMILES | outcome |
| --- | --- |
| CCCCCCOC(=O)CC | inactive |
| COc1cc(C(=S)N2CCOCC2)cc(OC)c1OC | inactive |
| COc1ccc(S(=O)(=O)N2c3ccc(Cl)cc3[C@@](O)(c3ccccc3Cl)[C@H]2C(=O)N2CCC[C@@H]2C(N)=O)cc1OC | inactive |
| CC(=O)c1ccc2c(c1)Cc1ccccc1-2 | inactive |
| CN(CCOc1ccc(NS(C)(=O)=O)cc1)CCc1ccc(NS(C)(=O)=O)cc1 | inactive |
| C=C(C)C(=O)OCCN(CC)CC | inactive |
| O=C(OCc1ccccc1)C(=O)OCc1ccccc1 | inactive |
| Oc1ccccc1-c1nnco1 | inactive |
| CCCCCCOc1ccccc1C(N)=O | inactive |
| Oc1cn2c(n1)Nc1ccc(Cl)c(Cl)c1C2 | inactive |
| O=C(/N=N/C(=O)OCc1ccccc1)OCc1ccccc1 | inactive |
| CCCC(=O)C(C)=O | inactive |
| Cc1cc2cc3c(C)cc(=O)oc3c(C)c2o1 | inactive |
| CC(C)OC(=O)CCCCC(=O)OC(C)C | inactive |
| CNS(=O)(=O)CCc1ccc2[nH]cc(C3CCN(C)CC3)c2c1 | inactive |
| COC(=O)[C@@H]1[C@H]2C[C@H]3c4[nH]c5ccccc5c4CCN3C[C@@H]2CC[C@@H]1O | inactive |
| O=S(=O)(O)c1ccc2cc(O)c(S(=O)(=O)O)cc2c1 | inactive |
| O=C(O)c1cc(Br)c(O)c(Br)c1 | inactive |
| Cc1cccc2nccnc12 | inactive |
| C=COCCOCCOCCOC=C | inactive |
